# Compounds without any hit were thinned out: in the full panel of roughly 79,000, 15% have a hit. Values without a mark were called inactive. Calls of active or inactive are those of the source. Cut-off read from the data, not from the text of the source: active = growth inhibition above about 70%; inactive = the rest.
# Assays:
# [1] = NCI Yeast Anticancer Drug Screen. Data for the rad52 strain (AID 147);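 note: 0% = growth of vehicle-treated control cultures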; details: S. cerevisiae rad52 mutant growth inhibition, active compounds read high
# How it was run: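 Yeast strain carrying a DNA damage repair alteration was exposed to test compounds. Growth inhibition was measured relative to vehicle-treated controls.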
# [2] = NCI Yeast Anticancer Drug Screen. Data for the wt1 strain (AID 149);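 note: 0% = growth of vehicle-treated wt1 cultures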; details: S. cerevisiae wt1 strain (SPY 50644) growth inhibition, active compounds read high
# How it was run: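 Yeast wt1 strain exposed to compounds; growth inhibition measured relative to vehicle-treated controls.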
# [3] = NCI Yeast Anticancer Drug Screen. Data for the rad50 strain (AID 155);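 note: 0% = growth of vehicle-only cultures of the same strain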; details: S. cerevisiae rad50 strain growth inhibition, active compounds read high
# How it was run: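 Yeast carrying a defined DNA repair defect were exposed to test compounds, and growth was compared with vehicle-treated controls to give percent inhibition.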
# [4] = NCI Yeast Anticancer Drug Screen. Data for the mec2-1 strain (AID 157); details: S. cerevisiae mec2-1 strain, active compounds read high
# How it was run: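 mec2-1 yeast strain, carrying an alteration in DNA damage repair or cell cycle control, was exposed to compounds; growth inhibition was measured relative to vehicle-treated controls.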
# [5] = NCI Yeast Anticancer Drug Screen. Data for the rad14 strain (AID 159);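 note: 0% = growth of vehicle-treated control cultures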; details: S. cerevisiae rad14 strain growth inhibition, active compounds read high
# How it was run: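 Yeast cells carrying a defined DNA-repair defect were exposed to compounds, and growth inhibition was calculated relative to vehicle-treated control cultures.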
# [6] = NCI Yeast Anticancer Drug Screen. Data for the sgs1 mgt1 strain (AID 161);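 note: 0% = growth of cultures given vehicle only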; details: S. cerevisiae sgs1 mgt1 strain, active compounds read high
# How it was run: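 This yeast growth screen uses a strain with defined DNA-repair lesions; compound-treated growth is compared with vehicle-treated growth.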
# [7] = NCI Yeast Anticancer Drug Screen. Data for the CLN2oe strain (AID 163);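 note: 0% = growth of vehicle-only control cultures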; details: S. cerevisiae CLN2oe strain, active compounds read high
# How it was run: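 Yeast cells carrying a defined cell-cycle control alteration were exposed to test compounds. Growth inhibition was scored against vehicle-treated control cultures.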
# [8] = NCI Yeast Anticancer Drug Screen. Data for the cln2 rad14 strain (AID 165);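 note: 0% = growth equal to vehicle treated cultures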; details: S. cerevisiae cln2 rad14 strain, active compounds read high
# How it was run: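 Yeast carrying cln2 and rad14 alterations (cell cycle control and DNA damage repair) were exposed to compounds. Growth inhibition was measured against vehicle-treated controls.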
# [9] = NCI Yeast Anticancer Drug Screen. Data for the bub3 strain (AID 167); details: S. cerevisiae bub3 mutant strain, active compounds read high
# How it was run: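 Compounds were applied to a genetically altered yeast strain carrying a cell-cycle control defect. Growth inhibition was scored against vehicle-treated controls.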
# [10] = NCI Yeast Anticancer Drug Screen. Data for the wt2 strain (AID 169);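 note: 0% = growth of vehicle-treated yeast cultures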; details: S. cerevisiae wt2 strain growth inhibition, active compounds read high
# How it was run: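 Yeast cells were exposed to test compounds, and growth inhibition was measured relative to vehicle-treated controls.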
# [11] = NCI Yeast Anticancer Drug Screen. Data for the mlh1 strain (AID 171);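 note: 0% = growth of vehicle-treated control cultures of the same strain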; details: S. cerevisiae mlh1 strain growth inhibition, active compounds read high
# How it was run: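 Yeast carrying a defined genetic alteration in DNA damage repair or cell cycle control were exposed to test compounds. Growth inhibition was measured relative to vehicle-treated controls.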
# [12] = NCI Yeast Anticancer Drug Screen. Data for the sgs1 strain (AID 173);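 note: 0% = growth of vehicle-only control cultures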; details: S. cerevisiae sgs1 mutant, active compounds read high
# How it was run: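 Yeast mutant strains carrying defined defects in DNA damage repair or cell cycle control were exposed to test compounds. Growth inhibition was scored against vehicle-treated controls.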
# [13] = NCI Yeast Anticancer Drug Screen. Data for the mlh1 rad18 strain (AID 175); details: S. cerevisiae mlh1 rad18 strain growth inhibition, active compounds read high
# How it was run: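 Growth inhibition of the yeast strain was measured after compound exposure and expressed relative to vehicle-treated controls. The strain carries defined defects in DNA damage repair.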
# [14] = NCI Yeast Anticancer Drug Screen. Data for the rad18 strain (AID 177); details: S. cerevisiae rad18 mutant growth inhibition, active compounds read high
# How it was run: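 Yeast carrying a defined DNA damage repair alteration were exposed to compounds. Growth inhibition was expressed relative to vehicle-treated controls.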
# [15] = at 5.0 µM (retest, dose inferred, filed as 0.5)
# [16] = at 50.0 µM (retest, dose inferred, filed as 5.0)
structure (smiles),measurement,setting,value
CCCCCCCCCCCC1N=C(N)NC(CCCO)=C1C(=O)OC (stereo not drawn),growth inhibition,[1]; at 1.2 µM,5%
same,growth inhibition,[1]; at 3.7 µM,99% (active)
same,growth inhibition,[1]; at 11.0 µM,99% (active)
same,growth inhibition,[1]; at 33.0 µM,99% (active)
same,growth inhibition,[1]; at 100.0 µM,99% (active)
same,growth inhibition,[2]; at 1.2 µM,15%
same,growth inhibition,[2]; at 3.7 µM,99% (active)
same,growth inhibition,[2]; at 11.0 µM,99% (active)
same,growth inhibition,[2]; at 33.0 µM,99% (active)
same,growth inhibition,[2]; at 100.0 µM,99% (active)
same,growth inhibition,[3]; at 1.2 µM,28%
same,growth inhibition,[3]; at 3.7 µM,99% (active)
same,growth inhibition,[3]; [15],28%
same,growth inhibition,[3]; at 11.0 µM,99% (active)
same,growth inhibition,[3]; at 33.0 µM,99% (active)
same,growth inhibition,[3]; [16],100% (active)
same,growth inhibition,[3]; at 50.0 µM,89.2% (active)
same,growth inhibition,[3]; at 100.0 µM,99% (active)
same,growth inhibition,[4]; at 1.2 µM,12%
same,growth inhibition,[4]; at 3.7 µM,99% (active)
same,growth inhibition,[4]; [15],7%
same,growth inhibition,[4]; at 11.0 µM,99% (active)
same,growth inhibition,[4]; at 33.0 µM,99% (active)
same,growth inhibition,[4]; [16],99% (active)
same,growth inhibition,[4]; at 50.0 µM,91.8% (active)
same,growth inhibition,[4]; at 100.0 µM,99% (active)
same,growth inhibition,[5]; at 1.2 µM,72% (active)
same,growth inhibition,[5]; at 3.7 µM,99% (active)
same,growth inhibition,[5]; at 11.0 µM,99% (active)
same,growth inhibition,[5]; at 33.0 µM,99% (active)
same,growth inhibition,[5]; at 100.0 µM,99% (active)
same,growth inhibition,[6]; [15],65%
same,growth inhibition,[6]; [16],99% (active)
same,growth inhibition,[6]; at 50.0 µM,88.4% (active)
same,growth inhibition,[7]; at 1.2 µM,16%
same,growth inhibition,[7]; at 3.7 µM,99% (active)
same,growth inhibition,[7]; at 11.0 µM,99% (active)
same,growth inhibition,[7]; at 33.0 µM,99% (active)
same,growth inhibition,[7]; at 100.0 µM,99% (active)
same,growth inhibition,[8]; [15],21%
same,growth inhibition,[8]; [16],100% (active)
same,growth inhibition,[8]; at 50.0 µM,90.8% (active)
same,growth inhibition,[9]; at 1.2 µM,11%
same,growth inhibition,[9]; at 3.7 µM,99% (active)
same,growth inhibition,[9]; [15],6%
same,growth inhibition,[9]; at 11.0 µM,99% (active)
same,growth inhibition,[9]; at 33.0 µM,98% (active)
same,growth inhibition,[9]; [16],99% (active)
same,growth inhibition,[9]; at 50.0 µM,91.5% (active)
same,growth inhibition,[9]; at 100.0 µM,98% (active)
same,growth inhibition,[10]; at 1.2 µM,16%
same,growth inhibition,[10]; at 3.7 µM,99% (active)
same,growth inhibition,[10]; at 11.0 µM,99% (active)
same,growth inhibition,[10]; at 33.0 µM,99% (active)
same,growth inhibition,[10]; at 100.0 µM,99% (active)
same,growth inhibition,[11]; at 1.2 µM,6%
same,growth inhibition,[11]; at 3.7 µM,99% (active)
same,growth inhibition,[11]; at 11.0 µM,99% (active)
same,growth inhibition,[11]; at 33.0 µM,99% (active)
same,growth inhibition,[11]; at 100.0 µM,98% (active)
same,growth inhibition,[12]; at 1.2 µM,48%
same,growth inhibition,[12]; at 3.7 µM,99% (active)
same,growth inhibition,[12]; at 11.0 µM,99% (active)
same,growth inhibition,[12]; at 33.0 µM,99% (active)
same,growth inhibition,[12]; at 100.0 µM,99% (active)
same,growth inhibition,[13]; [15],53%
same,growth inhibition,[13]; [16],99% (active)
same,growth inhibition,[13]; at 50.0 µM,85.5% (active)
same,growth inhibition,[14]; at 1.2 µM,67%
same,growth inhibition,[14]; at 3.7 µM,99% (active)
same,growth inhibition,[14]; at 11.0 µM,99% (active)
same,growth inhibition,[14]; at 33.0 µM,99% (active)
same,growth inhibition,[14]; at 100.0 µM,98% (active)

# — PubChem BioAssay (NCI)
